# Laboratory results reported in PubChem BioAssay AID1159580 (chemical genetic matrix, 2015).
# Where “and” joins values, the source holds several entries; their conditions need not be identical. Equal entries are not always repeated. Screen size: about 5,500 compounds; about 2,000 (36%) were called active. Not shown: some 18% with an inconclusive outcome. Some of the results follow. Values without a mark were called inactive. No stated cut-off is given here; in the data, active means normalized growth mostly below about 0.91 (no sharp cut-off); inconclusive means no clear call, values can overlap the other calls; inactive means mostly above about 0.92.
# Test: chemical genetic growth profiling, strain panel (AID 1159580);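 further: tested at 20 µM; growth read once vehicle control cultures reached saturation at 30 °C; 1 = growth at the plate median or of vehicle wells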
# Conditions: S. cerevisiae deletion strains, growth OD
smiles,measurement,setting,value
CCC(C)C(=O)O[C@@H]1C[C@@]2(C)[C@H](c3ccoc3)OC(=O)CC23OC2(C)OC34[C@H](OC(=O)C(C)C)[C@@]3(O)[C@@H](OC(=O)C5(C)OC5C)[C@@]5(C)C[C@]3(O)[C@@](C)([C@H]5CC(=O)OC)C14O2 (stereo partly drawn),normalized growth,"locus YAL021C, strain ccr4, stronger effect = lower value",1.03
same,normalized growth,"locus YAL026C, strain drs2, stronger effect = lower value",0.981
same,normalized growth,"locus YAL030W, strain snc1, stronger effect = lower value",0.996
same,normalized growth,"locus YBL061C, strain skt5, stronger effect = lower value",1
same,normalized growth,"locus YBR009C, strain hhf1, stronger effect = lower value",1.02
same,normalized growth,"locus YBR021W, strain FUR4, stronger effect = lower value",1.07
same,normalized growth,"locus YBR023C, strain chs3, stronger effect = lower value",1
same,normalized growth,"locus YBR171W, strain sec66, stronger effect = lower value",0.988
same,normalized growth,"locus YBR229C, strain ROT2, stronger effect = lower value",1.01
same,normalized growth,"locus YBR231C, strain swc5, stronger effect = lower value",0.996
same,normalized growth,"locus YBR279W, strain paf1, stronger effect = lower value",0.995
same,normalized growth,"locus YCL011C, strain gbp2, stronger effect = lower value",1
same,normalized growth,"locus YCL016C, strain dcc1, stronger effect = lower value",1.01
same,normalized growth,"locus YCL029C, strain bik1, stronger effect = lower value",0.994
same,normalized growth,"locus YCL061C, strain MRC1, stronger effect = lower value",1
same,normalized growth,"locus YCL069W, strain vba3, stronger effect = lower value",0.995
same,normalized growth,"locus YCR088W, strain abp1, stronger effect = lower value",0.999
same,normalized growth,"locus YDL005C, strain med2, stronger effect = lower value",1.02
same,normalized growth,"locus YDL035C, strain GPR1, stronger effect = lower value",0.974
same,normalized growth,"locus YDL040C, strain nat1, stronger effect = lower value",0.996
same,normalized growth,"locus YDL074C, strain BRE1, stronger effect = lower value",1.01
same,normalized growth,"locus YDL101C, strain DUN1, stronger effect = lower value",1.03
same,normalized growth,"locus YDL185W, strain tfp1, stronger effect = lower value",1.01
same,normalized growth,"locus YDL192W, strain arf1, stronger effect = lower value",0.987
same,normalized growth,"locus YDR001C, strain nth1, stronger effect = lower value",0.999
same,normalized growth,"locus YDR069C, strain doa4, stronger effect = lower value",0.991
same,normalized growth,"locus YDR101C, strain arx1, stronger effect = lower value",0.977
same,normalized growth,"locus YDR137W, strain rgp1, stronger effect = lower value",0.651 (active)
same,normalized growth,"locus YDR150W, strain NUM1, stronger effect = lower value",1
same,normalized growth,"locus YDR159W, strain sac3, stronger effect = lower value",0.981
same,normalized growth,"locus YDR162C, strain NBP2, stronger effect = lower value",0.993
same,normalized growth,"locus YDR195W, strain ref2",1.03
same,normalized growth,"locus YDR297W, strain sur2, stronger effect = lower value",0.992
same,normalized growth,"locus YDR318W, strain mcm21, stronger effect = lower value",1.01
same,normalized growth,"locus YDR334W, strain swr1, stronger effect = lower value",1
same,normalized growth,"locus YDR335W, strain msn5, stronger effect = lower value",0.997
same,normalized growth,"locus YDR388W, stronger effect = lower value",1.01
same,normalized growth,"locus YDR392W, strain spt3, stronger effect = lower value",0.998
same,normalized growth,"locus YDR502C, strain sam2, stronger effect = lower value",1.03
same,normalized growth,"locus YEL003W, strain gim4, stronger effect = lower value",1
same,normalized growth,"locus YEL037C, strain rad23, stronger effect = lower value",1.01
same,normalized growth,"locus YEL061C, strain CIN8 (second series), stronger effect = lower value",1
same,normalized growth,"locus YEL061C, strain CIN8, stronger effect = lower value",1
same,normalized growth,"locus YER015W, strain faa2, stronger effect = lower value",1.01
same,normalized growth,"locus YER016W, strain bim1, stronger effect = lower value",1
same,normalized growth,"locus YER110C, stronger effect = lower value",1.02
same,normalized growth,"locus YER111C, strain swi4, stronger effect = lower value",0.99
same,normalized growth,"locus YER155C, strain BEM2 (second series), stronger effect = lower value",1.02
same,normalized growth,"locus YER155C, strain BEM2, stronger effect = lower value",1.01
same,normalized growth,"locus YER167W, strain BCK2, stronger effect = lower value",0.995
same,normalized growth,"locus YFR010W, strain ubp6, stronger effect = lower value",1.01
same,normalized growth,"locus YGL078C, strain dbp3, stronger effect = lower value",1.03
same,normalized growth,"locus YGL086W, strain mad1, stronger effect = lower value",1.02
same,normalized growth,"locus YGL167C, strain pmr1, stronger effect = lower value",0.993
same,normalized growth,"locus YGL173C, strain kem1, stronger effect = lower value",0.977
same,normalized growth,"locus YGL227W, strain vid30, stronger effect = lower value",0.992
same,normalized growth,"locus YGL240W, strain doc1, stronger effect = lower value",1
same,normalized growth,"locus YGL248W, strain PDE1, stronger effect = lower value",1.03
same,normalized growth,"locus YGL253W, strain hxk2, stronger effect = lower value",0.986
same,normalized growth,"locus YGR135W, strain pre9, stronger effect = lower value",1.06
same,normalized growth,"locus YGR252W, strain gcn5, stronger effect = lower value",1.15
same,normalized growth,"locus YHR013C, strain ard1, stronger effect = lower value",1.01
same,normalized growth,"locus YHR027C, strain rpn1, stronger effect = lower value",0.996
same,normalized growth,"locus YHR030C, strain SLT2, stronger effect = lower value",1.05
same,normalized growth,"locus YHR079C, strain IRE1 (second series), stronger effect = lower value",1
same,normalized growth,"locus YHR079C, strain IRE1, stronger effect = lower value",1.04
same,normalized growth,"locus YHR094C, strain hxt1, stronger effect = lower value",1.01
same,normalized growth,"locus YHR129C, strain ARP1, stronger effect = lower value",1.02
same,normalized growth,"locus YHR142W, strain chs7, stronger effect = lower value",0.994
same,normalized growth,"locus YHR200W, strain rpn10, stronger effect = lower value",1.03
same,normalized growth,"locus YIL066C, strain RNR3, stronger effect = lower value",0.982
same,normalized growth,"locus YIL073C, strain SPO22, stronger effect = lower value",1
same,normalized growth,"locus YIL125W, strain kgd1, stronger effect = lower value",1
same,normalized growth,"locus YIR030C, strain dcg1, stronger effect = lower value",1
same,normalized growth,"locus YJL092W, strain hpr5, stronger effect = lower value",1.01
same,normalized growth,"locus YJL095W, strain BCK1 (second series), stronger effect = lower value",1.02
same,normalized growth,"locus YJL095W, strain BCK1, stronger effect = lower value",1.06 and 1.02
same,normalized growth,"locus YJL115W, strain asf1, stronger effect = lower value",1.01
same,normalized growth,"locus YJL129C, strain trk1, stronger effect = lower value",0.98
same,normalized growth,"locus YJL134W, strain LCB3, stronger effect = lower value",1
same,normalized growth,"locus YJL154C, strain vps35, stronger effect = lower value",0.993
same,normalized growth,"locus YJL164C, strain tpk1, stronger effect = lower value",0.996
same,normalized growth,"locus YJL166W, strain qcr8, stronger effect = lower value",0.989
same,normalized growth,"locus YJL168C, strain set2, stronger effect = lower value",1.01
same,normalized growth,"locus YJL187C, strain SWE1 (second series), stronger effect = lower value",1.04
same,normalized growth,"locus YJL187C, strain SWE1, stronger effect = lower value",1
same,normalized growth,"locus YJR066W, strain TOR1, stronger effect = lower value",0.979
same,normalized growth,"locus YJR075W, strain HOC1, stronger effect = lower value",1.02
same,normalized growth,"locus YKL009W, strain mrt4, stronger effect = lower value",0.972
same,normalized growth,"locus YKL068W, stronger effect = lower value",1
same,normalized growth,"locus YKL085W, strain MDH1 (second series), stronger effect = lower value",1
same,normalized growth,"locus YKL085W, strain MDH1, stronger effect = lower value",1
same,normalized growth,"locus YKL160W, strain elf1, stronger effect = lower value",0.966
same,normalized growth,"locus YKL190W, strain CNB1, stronger effect = lower value",0.999
same,normalized growth,"locus YKR001C, strain vps1, stronger effect = lower value",0.996
same,normalized growth,"locus YKR026C, strain gcn3, stronger effect = lower value",1
same,normalized growth,"locus YKR091W, strain srl3, stronger effect = lower value",0.996
same,normalized growth,"locus YLL001W, strain dnm1, stronger effect = lower value",1
same,normalized growth,"locus YLL026W, stronger effect = lower value",1
same,normalized growth,"locus YLL041C, strain sdh2, stronger effect = lower value",0.988
same,normalized growth,"locus YLR027C, strain aat2, stronger effect = lower value",1.01
same,normalized growth,"locus YLR039C, strain RIC1, stronger effect = lower value",0.774
same,normalized growth,"locus YLR058C, strain SHM2, stronger effect = lower value",1.01
same,normalized growth,"locus YLR102C, strain apc9, stronger effect = lower value",1.01
same,normalized growth,"locus YLR113W, strain HOG1, stronger effect = lower value",1.01
same,normalized growth,"locus YLR221C, strain rsa3, stronger effect = lower value",0.994
same,normalized growth,"locus YLR258W, strain gsy2, stronger effect = lower value",0.983
same,normalized growth,"locus YLR262C, strain YPT6 (second series), stronger effect = lower value",0.647 (active)
same,normalized growth,"locus YLR268W, strain sec22, stronger effect = lower value",0.958
same,normalized growth,"locus YLR320W, strain mms22, stronger effect = lower value",0.999
same,normalized growth,"locus YLR342W, strain FKS1, stronger effect = lower value",1.01
same,normalized growth,"locus YLR357W, strain rsc2, stronger effect = lower value",1.03
same,normalized growth,"locus YLR370C, strain arc18, stronger effect = lower value",0.996
same,normalized growth,"locus YLR371W, strain rom2, stronger effect = lower value",1.01
same,normalized growth,"locus YLR384C, strain iki3, stronger effect = lower value",1.01
same,normalized growth,"locus YLR418C, strain cdc73, stronger effect = lower value",1.04
same,normalized growth,"locus YML016C, strain PPZ1, stronger effect = lower value",1.01
same,normalized growth,"locus YML032C, strain rad52, stronger effect = lower value",0.98
same,normalized growth,"locus YML120C, strain ndi1, stronger effect = lower value",1.01
same,normalized growth,"locus YML124C, strain tub3, stronger effect = lower value",0.998
same,normalized growth,"locus YMR058W, strain fet3, stronger effect = lower value",1.01
same,normalized growth,"locus YMR078C, strain ctf18, stronger effect = lower value",0.999
same,normalized growth,"locus YMR125W, strain sto1, stronger effect = lower value",1.01
same,normalized growth,"locus YMR129W, stronger effect = lower value",0.99
same,normalized growth,"locus YMR205C, strain PFK2, stronger effect = lower value",0.975
same,normalized growth,"locus YMR223W, strain ubp8, stronger effect = lower value",1.01
same,normalized growth,"locus YMR231W, strain pep5, stronger effect = lower value",0.992
same,normalized growth,"locus YMR307W, strain GAS1, stronger effect = lower value",1.01
same,normalized growth,"locus YNL067W, strain RPL9B, stronger effect = lower value",1.05
same,normalized growth,"locus YNL071W, strain lat1, stronger effect = lower value",1.02
same,normalized growth,"locus YNL128W, strain TEP1, stronger effect = lower value",0.99
same,normalized growth,"locus YNL153C, strain GIM3, stronger effect = lower value",1.07
same,normalized growth,"locus YNL183C, strain NPR1, stronger effect = lower value",0.988
same,normalized growth,"locus YNL209W, strain ssb2, stronger effect = lower value",1.02
same,normalized growth,"locus YNL233W, strain BNI4, stronger effect = lower value",1.04
same,normalized growth,"locus YNL248C, strain rpa49, stronger effect = lower value",1.03
same,normalized growth,"locus YNL250W, strain rad50, stronger effect = lower value",1.05
same,normalized growth,"locus YNL271C, strain bni1, stronger effect = lower value",1.01
same,normalized growth,"locus YNL298W, strain CLA4, stronger effect = lower value",1.02
same,normalized growth,"locus YNL307C, strain MCK1, stronger effect = lower value",1.01
same,normalized growth,"locus YNL322C, strain KRE1 (second series), stronger effect = lower value",1
same,normalized growth,"locus YNL322C, strain KRE1, stronger effect = lower value",1
same,normalized growth,"locus YNR049C, strain mso1, stronger effect = lower value",1.01
same,normalized growth,"locus YNR052C, strain pop2, stronger effect = lower value",1.03
same,normalized growth,"locus YOL012C, strain htz1",0.642
same,normalized growth,"locus YOL147C, strain pex11, stronger effect = lower value",0.999
same,normalized growth,"locus YOR001W, strain rrp6, stronger effect = lower value",1
same,normalized growth,"locus YOR061W, strain CKA2, stronger effect = lower value",0.987
same,normalized growth,"locus YOR069W, strain VPS5, stronger effect = lower value",1
same,normalized growth,"locus YOR070C, strain gyp1, stronger effect = lower value",1.02
same,normalized growth,"locus YOR080W, strain dia2, stronger effect = lower value",1.01
same,normalized growth,"locus YOR083W, strain WHI5, stronger effect = lower value",1.01
same,normalized growth,"locus YOR106W, strain vam3, stronger effect = lower value",0.998
same,normalized growth,"locus YOR136W, strain idh2, stronger effect = lower value",1.01
same,normalized growth,"locus YOR144C, strain elg1, stronger effect = lower value",0.998
same,normalized growth,"locus YOR184W, strain ser1, stronger effect = lower value",0.971
same,normalized growth,"locus YOR231W, strain MKK1, stronger effect = lower value",0.991
same,normalized growth,"locus YOR265W, strain rbl2, stronger effect = lower value",0.984
same,normalized growth,"locus YOR270C, strain vph1, stronger effect = lower value",0.777 (active)
same,normalized growth,"locus YOR290C, strain snf2, stronger effect = lower value",1
same,normalized growth,"locus YOR316C, strain cot1, stronger effect = lower value",0.999
same,normalized growth,"locus YPL051W, strain arl3, stronger effect = lower value",0.983
same,normalized growth,"locus YPL055C, strain LGE1, stronger effect = lower value",0.979
same,normalized growth,"locus YPL078C, strain atp4, stronger effect = lower value",0.992
same,normalized growth,"locus YPL106C, strain sse1, stronger effect = lower value",1.06
same,normalized growth,"locus YPL240C, strain hsp82, stronger effect = lower value",1
same,normalized growth,"locus YPL241C, strain CIN2, stronger effect = lower value",0.983
same,normalized growth,"locus YPL256C, strain CLN2, stronger effect = lower value",1.04
same,normalized growth,"locus YPR119W, strain clb2, stronger effect = lower value",1.01
same,normalized growth,"locus YPR141C, strain kar3, stronger effect = lower value",1.01
same,normalized growth,"locus YPR163C, strain tif3, stronger effect = lower value",1.01
same,normalized growth,"locus YPR167C, strain met16, stronger effect = lower value",1.01
same,normalized growth,"strain wtn01, stronger effect = lower value",0.982
